Results as given in PubChem BioAssay (NCATS).
Inconclusive results are not listed. Unmarked numbers belong to inactive results. Calls come from the whole dose curve; as a rule, active = well fitted inhibition curve with a large enough effect; inconclusive = small, poorly fitted or top-dose-only effect; inactive = flat fitted curve, though single readings scatter. Where a SMILES comes first, the peptide text is derived from it. Bridges are numbered along the chain shown (N, C = ends). [ ]: non-standard residue; d: D form. The star is where a group is joined. ξ: configuration not given here. d(aThr) = C[C@@H](O)[C@@H](N)C(=O)O; ξThr(3R) = C[C@@H](O)C(N)C(=O)O; X3 = CC[C@@H](C)CCCCC(=O)*; dDab = NCC[C@@H](N)C(=O)O

Test: Drug repurposing screens with cells derived from glioblastoma tumor samples (AID 1345199); note: nearly all actives have a fitted effect of over 40% in size
Details: GBM patient neurospheres viability, ATP luminescence, 48 h; at 45.9 µM (top of the series); tumour line B
Method in brief: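 Four patient lines of CD133+ GBM neurospheres were screened at several concentrations; hits were retested in those lines plus three slower-growing GBM lines, using 48-hour treatment and ATP-based viability.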
% is set by controls: 0 for no effect and ±100 for the full control effect.

SMILES	activity, negative = cell killing
CCN(CC)C(=O)c1cccnc1	-8.29%
CNC(C)CCC=C(C)C (stereo not drawn)	-23.7%
CNC(=O)C[C@@H](N)C(=O)N[C@@H](C(=O)N[C@@H]1C(=O)N2[C@@H]1SC(C)(C)[C@@H]2C(=O)O)c1ccc(O)cc1	-11.1%
COC(=O)CC[C@H](N)C(=O)O	-13.7%
O=C(NNCS(=O)(=O)O)c1ccncc1	-4.21%
Cc1ccccn1	-10.1%
C=C1CC[C@H](O)CC1=C/C=C1\CCC[C@]2(C)[C@@H]([C@H](C)CC[C@@H](O)C(C)(C)O)CC[C@@H]12	-20.7%
N=C(N)n1cccn1	-2.75%
COc1ccccc1N1CCN(CCCC(=O)c2ccc(F)cc2)CC1	-16%
Cc1cccc(C)c1NC(=O)C1CCCCN1C (stereo not drawn)	-7.34%
C=Cc1ccc(S(=O)(=O)O)cc1	-6.14%
O=C(O)Cc1nn(Cc2ccc(Br)cc2F)c(=O)c2ccccc12	-21.4%

Same assay, conditions: GBM patient neurospheres viability, ATP luminescence, 48 h; at 45.9 µM (top of the series); tumour line D

SMILES	activity, negative = cell killing
COC(=O)CC[C@H](N)C(=O)O	-12.9%
CC[C@@H](C)CCCCC(=O)N[C@H](CCN)C(=O)N[C@@H](C(=O)N[C@H](CCN)C(=O)N[C@@H]1CCNC(=O)C([C@@H](C)O)NC(=O)[C@@H](CCN)NC(=O)[C@@H](CCN)NC(=O)[C@@H](CC(C)C)NC(=O)[C@@H](Cc2ccccc2)NC(=O)[C@@H](CCN)NC1=O)[C@@H](C)O (stereo partly drawn) (X3-[dDab][d(aThr)][dDab][dDab][dDab][dF][dL][dDab][dDab][ξThr(3R)]; lactam 4-C)	-10.3%
C=Cc1ccc(S(=O)(=O)O)cc1	-2.96%
O=C(O)Cc1nn(Cc2ccc(Br)cc2F)c(=O)c2ccccc12	-12.1%
CC(=C\c1ccccc1)/C=C1/SC(=S)N(CC(=O)O)C1=O	-25%

Same assay, conditions: GBM patient neurospheres viability, ATP luminescence, 48 h; at 46.1 µM (top of the series); tumour line C

SMILES	activity, negative = cell killing
CCN(CC)C(=O)c1cccnc1	-25.5%
CNC(=O)C[C@@H](N)C(=O)N[C@@H](C(=O)N[C@@H]1C(=O)N2[C@@H]1SC(C)(C)[C@@H]2C(=O)O)c1ccc(O)cc1	-11.3%
Cc1ccccn1	-22.4%
CC[C@@H](C)CCCCC(=O)N[C@H](CCN)C(=O)N[C@@H](C(=O)N[C@H](CCN)C(=O)N[C@@H]1CCNC(=O)C([C@@H](C)O)NC(=O)[C@@H](CCN)NC(=O)[C@@H](CCN)NC(=O)[C@@H](CC(C)C)NC(=O)[C@@H](Cc2ccccc2)NC(=O)[C@@H](CCN)NC1=O)[C@@H](C)O (stereo partly drawn) (X3-[dDab][d(aThr)][dDab][dDab][dDab][dF][dL][dDab][dDab][ξThr(3R)]; lactam 4-C)	4.35%
Cc1cccc(C)c1NC(=O)C1CCCCN1C (stereo not drawn)	2.03%
CC(=C\c1ccccc1)/C=C1/SC(=S)N(CC(=O)O)C1=O	-14.3%
